Experimental data taken from the supplement of paper PMC4022240.
± gives the standard deviation.

T1: HaloTag-ATRX ADD domain (163-292)
T1 chain: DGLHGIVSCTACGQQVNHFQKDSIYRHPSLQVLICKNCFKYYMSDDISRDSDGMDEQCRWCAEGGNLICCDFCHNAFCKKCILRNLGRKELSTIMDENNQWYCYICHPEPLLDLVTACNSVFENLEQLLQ


Key:
Experiment in all cases: peptide microarray binding signal (635 nm), min-max normalized on array (fraction of array maximum); higher = stronger binding
Conditions in all cases: peptide region: Unmod H1 variant
[1] = biological target: T1, HaloTag-ATRX ADD domain (163-292)
Procedure, shortened: (§1)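 Triplicate spots of histone 13-mer peptide–cellulose conjugates with a Cy3 tracer were printed on nitrocellulose and probed for 1 h at 4°C with biotin-labelled HaloTag reader fusions (10 nM to 1 μM) plus streptavidin-Alexa Fluor 647 or rabbit histone antibodies (1:10,000 to 1:2,000) plus anti-rabbit Alexa 647. An Axon GenePix 4000B read the 635 nm channel. Binding signal is the spot-triplicate mean intensity after min-max scaling within each library.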

[2] = biological target: HaloTag-ING2 PHD (mouse Ing2 200-280)
Procedure, shortened: as §1

[3] = biological target: anti-H3K4me3 antibody ab8580
Procedure, shortened: as §1

[4] = biological target: anti-H3K9me3 antibody ab8898
Procedure, shortened: as §1

[5] = binder concentration: 1:2,000 dilution
[6] = binder concentration: 1:10,000 dilution

Row | Binder | peptide microarray binding signal ([1]; binder concentration: 50 nM) | peptide microarray binding signal ([1]; binder concentration: 500 nM) | peptide microarray binding signal ([2]; binder concentration: 10 nM) | peptide microarray binding signal ([2]; binder concentration: 100 nM) | peptide microarray binding signal [3, 5] | peptide microarray binding signal [3, 6] | peptide microarray binding signal [4, 5] | peptide microarray binding signal [4, 6]
1 | KKLKKATGASKKS [Unmod H1 variant K K L K K A T G A S K K S] | 0.0152 ± 0.00029 | 0.00691 ± 0.0006 | 0.00161 ± 6.7e-05 | 0.0034 ± 0.00046 | 0.000396 ± 1.2e-05 | 0.000856 ± 8.9e-06 | 0.000257 ± 2.5e-05 | 0.000461
2 | KSSKNPKKPKTVK [Unmod H1 variant K S S K N P K K P K T V K] | 0.0196 ± 0.0037 | 0.0061 ± 0.00013 | 0.00185 | 0.003543 ± 3.1e-05 | 0.000774 ± 1.4e-05 | 0.000913 | 0.000181 | 0.00075 ± 7.9e-06
3 | KAKKPAATRKSSK [Unmod H1 variant K A K K P A A T R K S S K] | 0.0344 ± 0.02 | 0.0133 ± 0.00041 | 0.00227 ± 5.2e-05 | 0.0068 ± 0.00046 | 0.000755 ± 1.4e-05 | 0.00103 ± 2.1e-05 | 0.000211 ± 2.2e-06 | 0.00075 ± 7.9e-06
4 | LNKKASSVETKPG [Unmod H1 variant L N K K A S S V E T K P G] | 0.0199 ± 0.0032 | 0.0256 ± 0.00069 | 0.00776 ± 0.0013 | 0.0114 ± 0.00013 | 0.00126 ± 7.1e-05 | 0.00165 ± 3.2e-05 | 0.000921 ± 2e-05 | 0.00127 ± 4.6e-05
5 | KPKAAKARVTKPK [Unmod H1 variant K P K A A K A R V T K P K] | 0.0178 ± 0.00067 | 0.0125 ± 0.0019 | 0.00173 ± 3.7e-05 | 0.00439 ± 0.00016 | 0.00051 ± 1.5e-05 | 0.00097 ± 4e-05 | 0.000166 ± 1.8e-06 | 0.000404 ± 4.4e-06
6 | VKKKARKSAGAAK [Unmod H1 variant V K K K A R K S A G A A K] | 0.0176 ± 0.00024 | 0.0081 ± 0.00035 | 0.00203 ± 4.1e-05 | 0.00553 ± 0.00055 | 0.00145 ± 0.00015 | 0.00143 ± 2.4e-05 | 0.000272 ± 4.9e-06 | 0.000634
7 | TKPKTAKPKKAAP [Unmod H1 variant T K P K T A K P K K A A P] | 0.0172 ± 0.00023 | 0.0103 ± 0.00048 | 0.00173 ± 2.1e-05 | 0.00567 ± 0.00041 | 0.00108 ± 6.8e-05 | 0.00097 ± 9.9e-06 | 0.000227 ± 4.1e-06 | 0.000577 ± 6.2e-06
8 | SKKSVKTPKKAKK [Unmod H1 variant S K K S V K T P K K A K K] | 0.0224 ± 0.0075 | 0.00633 ± 9.9e-05 | 0.00113 ± 3.2e-05 | 0.00206 ± 0.00011 | 0.000359 ± 9.7e-06 | 0.000628 ± 6.7e-06 | 0.000121 ± 1.3e-06 | 0.000577 ± 6.2e-06
9 | PPVSELITKAVAA [Unmod H1 variant P P V S E L I T K A V A A] | 0.0304 ± 0.017 | 0.00833 ± 0.00045 | 0.00382 ± 0.00018 | 0.00397 ± 0.00022 | 0.00296 ± 0.001 | 0.0028 ± 0.00019 | 0.00106 ± 4.4e-05 | 0.00144 ± 5.7e-05
10 | KTVKPKKVAKSPA [Unmod H1 variant K T V K P K K V A K S P A] | 0.0149 ± 0.00058 | 0.0041 ± 5.8e-05 | 0.001552 ± 9.3e-06 | 0.00369 ± 0.00015 | 0.0005286 ± 5.1e-06 | 0.000799 ± 8.3e-06 | 0.000121 ± 2.7e-06 | 0.000461
